Bioassay records deposited in PubChem BioAssay by National Center for Advancing Translational Sciences (NCATS).
An excerpt weighted towards active compounds, which were near 3% of everything screened.
SNCA expr inh: reduces expression of the alpha-synuclein gene. HEK-293 SNCA-luciferase knock-in, luminescence, 24 h. Potency, µM (doses to about 57.2 µM), for the others: at the highest dose activity change, negative = inhibition, hits mostly inhibitors. 0.17% of 140,000 active;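 also: potency is read from the fitted curve at half-maximal effect; plate controls were DMSO cells for no effect and cell-free wells for full effect; nearly all actives have a fitted effect of over 45% in size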
IP6K1 inh: IP6K1 kinase inhibition; activity change, % (series mostly up to about 58 µM); IP6K1 kinase, ADP-Glo luminescence, 2 h; active compounds read low; Q92551; 0.81% of 140,000 active; in the data active = activity change below about -25%; also: % is scaled to controls: 0 for no effect and ±100 for the full control effect
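ADP-Glo luminescence measures ADP made by human IP6K1 during a 2 h RT reaction with ATP/IP6 (mix at 1.3 mM/130 uM); top library doses 57.5 and 19.1 uM final.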
KDM5B inh: KDM5B demethylase inhibition. KDM5B demethylase, FDH-coupled NADH fluorescence (FDH is formaldehyde dehydrogenase). Potency, µM (series often up to 57.7 µM), most hits filed as inhibitors. 2.6% of 220,000 active; also: potency is read from the fitted curve at half-maximal effect; 0% is about no effect; nearly all actives have a fitted effect of over 70% in size
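Coupled FDH/NAD⁺ fluorescence readout. KDM5BΔAP 200 nM final; compound titration, 10 min RT preincubation; substrate mix 12.5 µM H3K4me3, 25 µM 2-OG, 50 µM Fe(II), 100 µM ascorbate, 0.25 mM NAD⁺, 0.25 U/mL FDH; ΔRFU over 30 min.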
HEK293 viab: cell viability loss counter-screen. Potency, µM (series often up to 57.1 µM), inactives show at the highest dose activity change, negative = cytotoxicity, most hits filed as cytotoxic. HEK-293-SNCA-luc viability, GF-AFC fluorescence, 24 h. 0.12% of 150,000 active;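 also: potency is read from the fitted curve at half-maximal effect; 0% = DMSO-treated cells and -100% = medium-only wells without cells; nearly all actives have a fitted effect of over 30% in size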
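Cytotoxicity counterscreen: after 24 h compound treatment of genome-edited SNCA-luciferase HEK-293 cells, live-cell protease substrate GF-AFC read by fluorescence after 30 min; activity scaled between DMSO (0%) and medium-only (-100%), curves Hill-fitted.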
Active calls of the source: *; i = inactive; ? = inconclusive; . = not tested or not shown; ! = repeats disagree; [ ] = remark or other dose. Unless noted, calls follow the shape of the dose curve; as a rule, active = well fitted curve in the direction sought with a large enough effect; inconclusive = small, poorly fitted or top-dose-only effect, or another doubt; inactive = no such curve, though single readings can be large; an effect the other way counts as inactive or inconclusive.

SMILES | SNCA expr inh | IP6K1 inh | KDM5B inh | HEK293 viab
CCC(C)NC(=O)Cn1nc(C)c2sc(-c3ccccc3)nc2c1=O (stereo unspecified) | -28.9% | 24.9 | 8.91µM* | -5.0%
Cc1ccc(-c2ccccc2CN2CCC(C(=O)NCCc3ccccc3)CC2)cc1Cl | 15.9% | -13.0 | . | 2.9%
COc1ccc2c(C)c(-c3nc(C4CCOC4)no3)oc2c1 (stereo unspecified) | 67.4% | -2.9 | 31.6µM* | 5.4%
COc1cccc(-c2cc3c(=O)n(CCNC(=O)c4ccccc4)ccn3n2)c1 | 46.6% | -3.4 | i | -5.8%
COCCN1Cc2ccc(Nc3cccnc3)nc2C(C)(C(=O)NCc2ccncc2)C1 (stereo unspecified) | 7.2%[87.6 µM] | -2.7 | 25.1µM* | 2.6%[87.6 µM]
CCOCC1(C)COc2ccc(C(=O)Nc3cccc(OC)c3)cc2N1 (stereo unspecified) | 13.9%[87.6 µM] | -1.9 | 31.6µM* | -11.8%[87.6 µM]
CN1CCN(CCCNc2nccc(-c3ccccn3)n2)CC1 | 11.0% | -9.5 | 28.2µM* | -2.6%
COc1ccc(F)cc1C(=O)NCc1cc2n(n1)CCN(C(=O)N(C)C)C2 | -21.3% | -4.4 | i | 4.7%
O=C1NCCN2CC3(CCN(C(=O)Nc4ccccc4F)CC3)CC12 (stereo unspecified) | 37.2% | -13.0 | ? | -1.3%
O=C(NCCc1ccc(Cl)cc1)C1CCN(C(=O)c2ccc(-c3cccs3)cc2)CC1 | . | -11.7 | . | .
C#CCNC(=O)c1nc(-c2cccc(C(F)(F)F)c2)c2ccccn12 | -0.3%[87.6 µM] | -7.8 | i | -23.9%[87.6 µM]
COc1cc(-c2ccc(C(F)(F)F)cn2)cc2c1OCCNC2 | 20.6% | 4.7 | 25.1µM* | 5.6%
CCOc1nccnc1NC1CCN(C(=O)Cc2cccs2)CC1 | 4.3% | -3.4 | 31.6µM* | -2.0%
COCCN[C@@H]1C[C@@H]2c3[nH]c4ccccc4c3C[C@@H](C(=O)OC)N2[C@H](c2ccc(C(C)C)cc2)C1 | -3.0% | -11.7 | ? | 2.4%
O=C(Cc1ccccc1F)N1CCC2(CC1)CN(c1ccncn1)CC2CO (stereo unspecified) | -19.9% | 40.7 | i | -1.1%[12.5 µM]
Cc1cc(NC(=O)C2CCN(c3cc(C(F)(F)F)ncn3)CC2)ccc1Br | -33.7% | 15.0 | 28.2µM* | -8.5%
CCN(CC)S(=O)(=O)c1ccc(-c2nc(C)ccc2OC)cc1 | 9.7% | 4.5 | ? | 3.2%
Cc1ccc(F)cc1S(=O)(=O)N[C@@H]1CN(c2ncccn2)C[C@H]1CN(C)C | 13.9% | 23.2 | 25.1µM* | 16.9%
Cc1ccc(Nc2ccnc(N3CCCC3C(=O)N3CCC(c4ccccc4)CC3)n2)cc1 (stereo unspecified) | ? | 7.2 | . | 0.5%[12.5 µM]
O=C(c1ccc(Cl)cc1)N1CCC2(CC1)C(=O)NCN2CCc1ccc(Cl)cc1 | -22.8% | -3.6 | i | -14.6%
COc1ccc(-c2cc(C(=O)NCC(C)C)c3c(C4CCNC4)nn(C)c3n2)cc1 (stereo unspecified) | -23.9% | -4.2 | 79.4µM* | -8.3%
COC(=O)CNC(=O)c1nc(-c2ccsc2)c2cnccn12 | -29.6%[87.6 µM] | 2.7 | 39.8µM* | 16.7%[87.6 µM]
Cc1ccccc1-c1cc2c(nc1-c1ccccc1)nc(C(=O)NCCN(C)C)n2C | 0.3%[87.6 µM] | 12.4 | i | -29.6%[87.6 µM]
O=C(NCc1ccnc2[nH]ccc12)c1ccc(C(F)(F)F)cc1 | 16.6%[87.6 µM] | -5.8 | 35.5µM*! | 1.5%[87.6 µM]
CNC(=O)CCNc1c(-c2cccc(F)c2)nc2cnccn12 | 14.2% | 21.9 | 28.2µM* | ?
O=C1c2cnc(-c3cc4ccccc4o3)nc2OCCN1Cc1ccccc1 | -39.4%[87.6 µM] | -11.9 | i | -7.8%[87.6 µM]
O=C(NCC(=O)N1CCN(c2ccccn2)CC1)c1cc2ccccc2[nH]1 | 75.7% | 2.4 | 14.1µM* | -2.7%
COc1cccc(NC(=O)c2ccc3c(c2)NC(C)(CCCCN2CCOCC2)CO3)c1 (stereo unspecified) | 25.6%[87.6 µM] | -10.5 | ? | 10.2%[87.6 µM]
Cc1ccc(NC(=O)N2CCc3c(C(=O)NC(C)c4cccnc4)cccc32)cc1 (stereo unspecified) | 3.98µM* | -5.3 | i | -4.6%
